Test results as given in PubChem BioAssay (NCATS).
Results filed as inconclusive are left out. Values without a mark were called inactive. Activity calls are given as the source filed them. The call rests on the fitted dose curve; in most records, active means well fitted cell-killing curve with a large enough effect; inconclusive means small, poorly fitted or top-dose-only effect; inactive means flat fitted curve, though single readings scatter.

Test: qHTS of pediatric cancer cell lines to identify multiple opportunities for drug repurposing: Primary screen for DAOY cells (AID 1347090); further: nearly all actives have a fitted effect of over 55% in size;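 on activity change, negative = cytotoxic: plate controls were DMSO for no effect and bortezomib for full effect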
Conditions: DAOY medulloblastoma viability, CellTiter-Glo luminescence, 48 h; series mostly up to 46 µM; activity change, negative = cytotoxic: at the top concentration
Procedure, shortened: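 Cell viability, CellTiter-Glo luminescence; 500-1,000 cells/well, 8- or 11-point titration, 48 h compound exposure at 37 degrees C, 5% CO2. Controls: DMSO neutral, bortezomib 2.3 µM final as positive.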
Potency means the concentration at half of the fitted maximal effect.

Row | Compound | activity change, negative = cytotoxic [%] | Potency
1 | CC(C)[N+](C)(C)CC(O)COc1cccc2ccccc12 (stereo unspecified) | -5.6 | –
2 | C/C=C/C=N/NC(=O)c1ccncc1 | 2.4 | –
3 | OC[C@H]1O[C@@H]2O[C@H]3[C@H](O)[C@@H](O)[C@@H](O[C@H]4[C@H](O)[C@@H](O)[C@@H](O[C@H]5[C@H](O)[C@@H](O)[C@@H](O[C@H]6[C@H](O)[C@@H](O)[C@@H](O[C@H]7[C@H](O)[C@@H](O)[C@@H](O[C@H]8[C@H](O)[C@@H](O)[C@@H](O[C@H]1[C@H](O)[C@H]2O)O[C@@H]8CO)O[C@@H]7CO)O[C@@H]6CO)O[C@@H]5CO)O[C@@H]4CO)O[C@@H]3CO | -12.2 | –
4 | CCOCCn1c(N2CCCN(C)CC2)nc2ccccc21 | -6.12 | –
5 | Nc1ccc(C(=O)NCC(=O)O)cc1 | -3.25 | –
6 | O=S(=O)(O)c1ccc(O)cc1 | 8.58 | –
7 | Cc1ncc(CO)c(C=O)c1O | -4.81 | –
8 | CC(C)[C@@H]1CC[C@@H](C)CC1=O | 7.98 | –
9 | N#CCC(=O)NN | 4.95 | –
10 | C=C[C@H]1CN2CC[C@H]1C[C@@H]2[C@@H](O)c1ccnc2ccc(OC)cc12 | 5.46 | –
11 | OCc1ccccn1 | 4.06 | –
12 | O=C(O)C(Cc1cc(I)c(O)c(I)c1)c1ccccc1 (stereo unspecified) | -10 | –
13 | CC(C)NCC(O)c1ccc2ccccc2c1 (stereo unspecified) | -0.977 | –
14 | C[N+]1(CC2COC(c3ccccc3)(C3CCCCC3)O2)CCCCC1 (stereo unspecified) | -1.63 | –
15 | CC(C)Nc1cccnc1N1CCN(C(=O)c2cc3cc(NS(C)(=O)=O)ccc3[nH]2)CC1 | -6.67 | –
16 | C=C[C@H]1CN2CC[C@H]1C[C@H]2[C@H](O)c1ccnc2ccc(OC)cc12 | -13.8 | –
17 | NC1CCN(c2nc3c(cc2F)c(=O)c(C(=O)O)cn3-c2ccc(F)cc2F)C1 (stereo unspecified) | -5.29 | –
18 | CC(=C(CCOC(=O)C(C)C)SSC(CCOC(=O)C(C)C)=C(C)N(C=O)Cc1cnc(C)nc1N)N(C=O)Cc1cnc(C)nc1N | 5.37 | –

Row | Compound | activity change, negative = cytotoxic [%] | Potency
19 | CCN1/C(=C/C=C/c2sc3ccccc3[n+]2CC)Sc2ccccc21 | – | 1.16 µM (active)
20 | CCN1CCN(C(=O)N[C@@H](C(=O)N[C@@H]2C(=O)N3C(C(=O)O)=C(CSc4nnnn4C)CS[C@H]23)c2ccc(O)cc2)C(=O)C1=O | 7.75 | –
21 | CC(=O)OCC1=C(C(=O)O)N2C(=O)[C@@H](NC(=O)CSc3ccncc3)[C@H]2SC1 | 3.94 | –
22 | Nc1nc(-c2ccccc2)c(Br)c(=O)[nH]1 | -13.6 | –
23 | CC(=O)Nc1ccc(OCC(O)CNC(C)C)cc1 (stereo unspecified) | -23.5 | –
24 | OCCOCCN1CCN(C2=Nc3ccccc3Sc3ccccc32)CC1 | -4.25 | –
25 | CC(O)Cn1cnc2c1c(=O)n(C)c(=O)n2C (stereo unspecified) | -3.08 | –
26 | N[C@H](C(=O)O)[C@@H](O)c1ccc(O)c(O)c1 | 7.43 | –
27 | CCOC(=O)c1c(N)sc2c1CCN(Cc1ccccc1)C2 | -10.6 | –
28 | Oc1c(Cl)cc(Cl)c(Cl)c1Cc1c(O)c(Cl)cc(Cl)c1Cl | – | 8.41 µM (active)
29 | C=C[C@@]1(C)CC(=O)[C@]2(O)[C@@]3(C)[C@@H](O)CCC(C)(C)[C@@H]3[C@H](O)[C@H](OC(C)=O)[C@@]2(C)O1 | -17.6 | –
30 | CC(=O)Nc1ccc(OC(=O)c2ccccc2OC(C)=O)cc1 | 7.6 | –
31 | CC(C)(C)CC(C)(C)c1ccc(O)c(-n2nc3ccccc3n2)c1 | 10.6 | –
32 | CN(C)C(=O)Nc1ccc(Cl)c(Cl)c1 | -1.98 | –
33 | CC(C)Cc1ccc(CC(=O)O)cc1 | -6.81 | –
34 | O=C(O)CCC(=O)Nc1ccc(S(=O)(=O)Nc2nccs2)cc1 | -0.149 | –
35 | CNCCc1ccccn1 | 9.21 | –
36 | CN1CCC(OC(c2ccccc2)c2ccccc2)CC1 | -1.54 | –
